In the supplement of paper PMC10849652 one finds log2 fold change data, which are given here for 37 targets.

Targets with a hit are over-represented here; the source holds about 8,800 in all. About 0.5% of all pairs of compound and target were hits. A number with no mark means an inactive call.

UniProt Q9NWR8, sequence (Q9NWR8 whole entry, looked up): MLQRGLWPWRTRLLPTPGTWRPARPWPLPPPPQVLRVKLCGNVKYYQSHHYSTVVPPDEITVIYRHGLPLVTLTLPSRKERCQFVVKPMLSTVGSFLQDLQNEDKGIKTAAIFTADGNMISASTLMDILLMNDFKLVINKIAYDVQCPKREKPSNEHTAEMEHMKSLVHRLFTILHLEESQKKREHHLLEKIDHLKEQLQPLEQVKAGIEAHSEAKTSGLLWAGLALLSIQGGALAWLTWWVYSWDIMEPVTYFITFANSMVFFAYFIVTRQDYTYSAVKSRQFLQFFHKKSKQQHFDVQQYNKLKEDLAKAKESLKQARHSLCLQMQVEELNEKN
UniProt Q16644, sequence (Q16644 whole entry, looked up): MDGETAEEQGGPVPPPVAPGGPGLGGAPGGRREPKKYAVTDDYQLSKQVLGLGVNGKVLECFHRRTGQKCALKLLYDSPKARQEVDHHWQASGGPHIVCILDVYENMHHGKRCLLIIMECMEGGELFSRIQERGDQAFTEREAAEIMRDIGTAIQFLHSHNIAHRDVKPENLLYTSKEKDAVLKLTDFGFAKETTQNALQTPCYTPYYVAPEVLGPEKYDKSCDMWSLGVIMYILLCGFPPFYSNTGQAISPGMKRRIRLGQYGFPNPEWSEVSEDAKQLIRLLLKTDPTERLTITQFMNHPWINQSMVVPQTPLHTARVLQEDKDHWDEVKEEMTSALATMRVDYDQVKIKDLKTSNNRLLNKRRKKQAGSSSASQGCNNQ
UniProt Q9BTT4, sequence (Q9BTT4 whole entry, looked up): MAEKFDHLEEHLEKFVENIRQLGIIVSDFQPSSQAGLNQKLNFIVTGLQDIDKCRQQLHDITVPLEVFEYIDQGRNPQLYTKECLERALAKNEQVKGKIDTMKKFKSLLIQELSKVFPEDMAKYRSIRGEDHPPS
UniProt Q8WXB1, sequence (Q8WXB1 whole entry, looked up): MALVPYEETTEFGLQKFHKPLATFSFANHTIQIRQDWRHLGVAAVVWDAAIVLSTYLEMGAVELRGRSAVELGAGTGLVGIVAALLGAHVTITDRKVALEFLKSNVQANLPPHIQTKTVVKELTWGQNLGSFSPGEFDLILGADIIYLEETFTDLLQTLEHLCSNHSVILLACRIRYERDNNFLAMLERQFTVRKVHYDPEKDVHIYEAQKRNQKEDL
UniProt Q8NF37, sequence (Q8NF37 whole entry, looked up): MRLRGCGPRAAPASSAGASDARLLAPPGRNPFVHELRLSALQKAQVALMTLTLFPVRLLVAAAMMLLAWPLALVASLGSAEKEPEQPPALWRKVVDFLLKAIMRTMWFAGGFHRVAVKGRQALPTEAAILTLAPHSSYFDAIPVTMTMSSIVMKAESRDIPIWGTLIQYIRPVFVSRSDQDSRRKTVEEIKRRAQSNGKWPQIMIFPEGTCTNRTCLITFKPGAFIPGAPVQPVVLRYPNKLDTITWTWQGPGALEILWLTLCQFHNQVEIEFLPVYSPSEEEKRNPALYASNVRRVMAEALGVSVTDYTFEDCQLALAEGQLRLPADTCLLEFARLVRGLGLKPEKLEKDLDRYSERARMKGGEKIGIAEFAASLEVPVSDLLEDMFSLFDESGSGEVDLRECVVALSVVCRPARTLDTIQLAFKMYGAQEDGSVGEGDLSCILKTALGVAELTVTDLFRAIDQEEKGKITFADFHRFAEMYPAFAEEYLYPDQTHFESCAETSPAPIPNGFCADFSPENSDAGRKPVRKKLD
UniProt P45983, sequence (P45983 whole entry, looked up): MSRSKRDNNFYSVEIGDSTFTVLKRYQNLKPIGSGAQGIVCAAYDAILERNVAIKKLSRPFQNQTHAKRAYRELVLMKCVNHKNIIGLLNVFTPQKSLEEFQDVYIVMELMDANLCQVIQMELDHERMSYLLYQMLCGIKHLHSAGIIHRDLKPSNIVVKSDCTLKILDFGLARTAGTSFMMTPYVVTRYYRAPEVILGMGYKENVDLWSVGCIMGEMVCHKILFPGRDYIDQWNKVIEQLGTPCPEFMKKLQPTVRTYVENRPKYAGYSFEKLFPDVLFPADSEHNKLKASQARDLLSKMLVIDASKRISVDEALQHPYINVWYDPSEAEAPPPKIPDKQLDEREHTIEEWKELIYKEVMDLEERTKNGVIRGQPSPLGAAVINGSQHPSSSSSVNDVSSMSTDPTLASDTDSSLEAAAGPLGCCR
UniProt P08473, sequence (P08473 whole entry, looked up): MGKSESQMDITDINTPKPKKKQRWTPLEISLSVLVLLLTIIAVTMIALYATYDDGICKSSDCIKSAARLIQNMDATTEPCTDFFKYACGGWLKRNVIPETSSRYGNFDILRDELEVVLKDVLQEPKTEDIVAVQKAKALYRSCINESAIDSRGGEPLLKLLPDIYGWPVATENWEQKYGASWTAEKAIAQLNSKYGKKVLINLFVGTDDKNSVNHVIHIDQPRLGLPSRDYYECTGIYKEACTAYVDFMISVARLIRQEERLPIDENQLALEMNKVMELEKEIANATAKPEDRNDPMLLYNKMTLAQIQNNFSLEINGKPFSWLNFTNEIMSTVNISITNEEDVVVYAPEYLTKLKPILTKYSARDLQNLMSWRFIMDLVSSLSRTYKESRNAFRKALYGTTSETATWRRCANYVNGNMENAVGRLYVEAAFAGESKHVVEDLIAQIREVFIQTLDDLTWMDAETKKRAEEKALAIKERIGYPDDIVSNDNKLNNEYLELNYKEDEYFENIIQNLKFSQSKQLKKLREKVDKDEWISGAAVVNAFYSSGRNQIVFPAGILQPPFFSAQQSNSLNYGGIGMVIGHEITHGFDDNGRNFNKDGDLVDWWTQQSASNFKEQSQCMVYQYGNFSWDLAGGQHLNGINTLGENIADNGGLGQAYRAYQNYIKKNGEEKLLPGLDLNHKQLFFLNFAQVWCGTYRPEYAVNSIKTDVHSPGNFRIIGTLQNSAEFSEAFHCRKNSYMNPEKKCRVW
UniProt Q9Y6R4, sequence (Q9Y6R4 whole entry, looked up): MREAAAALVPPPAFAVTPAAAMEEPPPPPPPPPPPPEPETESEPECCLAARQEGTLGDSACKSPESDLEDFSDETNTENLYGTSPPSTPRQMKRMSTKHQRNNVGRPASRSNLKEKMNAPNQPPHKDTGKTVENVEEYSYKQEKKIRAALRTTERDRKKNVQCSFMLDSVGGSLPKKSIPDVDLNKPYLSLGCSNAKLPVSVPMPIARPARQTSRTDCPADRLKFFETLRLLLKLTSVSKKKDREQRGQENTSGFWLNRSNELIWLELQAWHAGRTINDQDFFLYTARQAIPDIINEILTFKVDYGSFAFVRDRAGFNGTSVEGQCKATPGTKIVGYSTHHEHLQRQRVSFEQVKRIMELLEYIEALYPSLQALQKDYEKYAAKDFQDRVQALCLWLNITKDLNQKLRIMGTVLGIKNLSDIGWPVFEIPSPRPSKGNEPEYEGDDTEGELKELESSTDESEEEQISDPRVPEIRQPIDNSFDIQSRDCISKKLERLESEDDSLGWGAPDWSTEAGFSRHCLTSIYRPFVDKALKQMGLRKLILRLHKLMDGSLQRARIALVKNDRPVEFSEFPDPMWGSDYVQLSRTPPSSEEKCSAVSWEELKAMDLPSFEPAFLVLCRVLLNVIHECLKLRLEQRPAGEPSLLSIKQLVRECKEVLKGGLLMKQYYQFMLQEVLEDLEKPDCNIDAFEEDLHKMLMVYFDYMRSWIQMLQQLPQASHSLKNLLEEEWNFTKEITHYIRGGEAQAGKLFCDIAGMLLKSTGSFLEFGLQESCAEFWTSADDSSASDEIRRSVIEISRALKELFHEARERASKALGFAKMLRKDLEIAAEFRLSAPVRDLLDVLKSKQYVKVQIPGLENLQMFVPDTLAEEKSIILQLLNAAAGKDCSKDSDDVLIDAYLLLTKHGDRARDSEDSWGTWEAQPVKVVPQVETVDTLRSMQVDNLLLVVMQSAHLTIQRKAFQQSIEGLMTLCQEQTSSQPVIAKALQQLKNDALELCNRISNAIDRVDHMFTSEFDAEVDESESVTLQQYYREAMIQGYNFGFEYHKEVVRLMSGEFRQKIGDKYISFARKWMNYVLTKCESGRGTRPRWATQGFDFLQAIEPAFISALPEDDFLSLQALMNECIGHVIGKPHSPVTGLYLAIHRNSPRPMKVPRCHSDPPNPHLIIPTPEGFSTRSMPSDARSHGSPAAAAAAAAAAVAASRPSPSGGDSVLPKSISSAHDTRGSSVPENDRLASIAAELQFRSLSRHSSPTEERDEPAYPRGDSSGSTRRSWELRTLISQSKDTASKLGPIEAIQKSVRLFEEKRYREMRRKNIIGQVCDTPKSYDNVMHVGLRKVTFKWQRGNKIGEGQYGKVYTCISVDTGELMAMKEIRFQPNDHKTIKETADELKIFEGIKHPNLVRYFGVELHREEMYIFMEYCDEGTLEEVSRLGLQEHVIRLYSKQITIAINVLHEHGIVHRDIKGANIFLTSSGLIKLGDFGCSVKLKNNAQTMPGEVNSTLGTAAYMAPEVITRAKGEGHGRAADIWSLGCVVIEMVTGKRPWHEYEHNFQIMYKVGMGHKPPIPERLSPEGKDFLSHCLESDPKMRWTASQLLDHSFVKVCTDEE
UniProt Q5SRI9, sequence (Q5SRI9 whole entry, looked up): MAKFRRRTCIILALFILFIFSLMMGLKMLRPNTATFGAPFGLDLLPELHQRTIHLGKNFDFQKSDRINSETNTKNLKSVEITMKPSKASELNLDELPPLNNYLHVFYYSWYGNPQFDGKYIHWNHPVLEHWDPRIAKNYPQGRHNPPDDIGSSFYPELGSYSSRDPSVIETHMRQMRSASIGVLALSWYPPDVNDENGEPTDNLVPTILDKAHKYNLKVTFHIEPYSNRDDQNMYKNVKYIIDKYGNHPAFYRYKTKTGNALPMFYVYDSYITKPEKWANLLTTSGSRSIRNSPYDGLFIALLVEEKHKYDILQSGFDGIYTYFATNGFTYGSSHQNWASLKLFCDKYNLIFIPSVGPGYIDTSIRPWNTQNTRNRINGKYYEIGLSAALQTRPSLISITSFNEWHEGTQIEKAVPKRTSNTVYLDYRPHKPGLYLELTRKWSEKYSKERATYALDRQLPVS
UniProt O15243, sequence (O15243 whole entry, looked up): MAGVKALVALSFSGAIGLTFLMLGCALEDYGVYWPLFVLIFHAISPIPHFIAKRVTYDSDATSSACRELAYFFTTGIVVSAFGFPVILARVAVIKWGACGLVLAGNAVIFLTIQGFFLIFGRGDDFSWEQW

Compound in one experiment: CCn1c(C(=O)N(C2CC2)C2CC2)cc2c3c(ncn3C)c(Nc3cc(C)n(C)n3)nc21
The experiment is described as follows: log2 fold change, soluble protein after heating vs DMSO (PISA); higher = thermal stabilisation; K562 lysate, 10 uM; active = over 0.2 and 3.5 SD of the protein, either way, in both replicates (recomputed). The method in brief: (§1)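 Soluble protein was defined as the supernatant remaining after 21,000xg for 90 min, following pooling of heated aliquots and adjustment to 0.5% NP-40 at 4°C. Before that, crude K562 extract at 1 mg/mL protein in PBS pH 7.4 with 1 mM MgCl2 was treated with 10 μM compound for 30 min and heated for 3 min across 48°C-58°C. Quantification used TMTpro 16plex LC-MS/MS with channel sums equalised, and values are log-two fold changes in thermal stability relative to solvent controls from duplicates.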
As for MME (UniProt P08473), the log2 fold change was 0.075.
Regarding MAP4K2 (UniProt Q12851), the log2 fold change was -0.023.
Regarding LIMK1 (UniProt P53667), the log2 fold change was 0.108.
Turning to MCUB (UniProt Q9NWR8), the log2 fold change was -0.222.
On the same count and under the same terms, the value for METTL21A (UniProt Q8WXB1) was -0.054; that for MINDY1 isoform 3 (UniProt Q8N5J2) was -0.106.
On to MAP4 isoform 5 (UniProt P27816), for which the log2 fold change is -0.266.
The same measure, in the same setting: next, MAPKAPK3 (UniProt Q16644): 0.028; LPCAT1 (UniProt Q8NF37): -0.072.
Consider MANEA (UniProt Q5SRI9), for which the log2 fold change was 0.005.
For MRPL30 isoform 2 (UniProt Q8TCC3), the log2 fold change is -0.027.
The same measure, in the same setting: the value for KRIT1 (UniProt O00522) was -0.052; that for LTN1 isoform 3 (UniProt O94822) was -0.004.
Same read-out and setting: the value for MAPK8 isoform 3 (UniProt P45983) was -0.005; that for MED10 (UniProt Q9BTT4) was -0.009; that for MAP3K4 (UniProt Q9Y6R4) was 0.012.
The same measure, in the same setting: next, MAP4K4 isoform 6 (UniProt O95819): -0.025.

Compound in another experiment: CCn1cc(-c2ccnc3[nH]c(-c4cccc(CN(C)C)c4)cc23)c(-c2ccc(NC(=O)N(C)C)cc2)n1
Described as above. The method in brief:
as §1
In the case of MAP4K5 (UniProt Q9Y4K4), the log2 fold change was 0.
The same measure, in the same setting: next, MACO1 (UniProt Q8N5G2): 0.113; LEPROT (UniProt O15243): -0.043.
LSS (UniProt P48449): the log2 fold change was -0.09.
Same read-out and setting: the value for KIF4B (UniProt Q2VIQ3) was 0.007; that for MRPL27 (UniProt Q9P0M9) was 0.926 (active); that for MED25 isoform 3 (UniProt Q71SY5) was 0.013.
For MAP7D3 (UniProt Q8IWC1), the log2 fold change was -0.053.
Still for that read-out and setting: the value for MITD1 (UniProt Q8WV92) was -0.269; that for MED14 (UniProt O60244) was -0.008.
Take LIMK2 isoform 3 (UniProt P53671): the log2 fold change was 0.963 (active).
Same read-out and setting: next, LAMP1 (UniProt P11279): -0.508 (active); MAPK3 (UniProt P27361): 0.
The same measure, in the same setting: the value for MRPL35 (UniProt Q9NZE8) was -0.124; that for MAN2B2 (UniProt Q9Y2E5) was 0.648 (active).
Turning to MAST2 (UniProt Q6P0Q8), the log2 fold change was 0.102.
Still for that read-out and setting: next, MGST3 (UniProt O14880): 0.286 (active); MAPK14 (UniProt Q16539): -0.035; LRRC7 (UniProt Q96NW7): -0.033.
Still for that read-out and setting: the value for MIF4GD isoform 3 (UniProt A9UHW6) was 0.028; that for MME (UniProt P08473) was -0.044.
Same read-out and setting: next, MAP4K2 (UniProt Q12851): -0.317; LIMK1 (UniProt P53667): -0.104; MCUB (UniProt Q9NWR8): 0.
Turning to METTL21A (UniProt Q8WXB1), the log2 fold change is -0.011.
Consider MAPKAPK3 (UniProt Q16644), for which the log2 fold change was -0.001.
On to LPCAT1 (UniProt Q8NF37), for which the log2 fold change is -0.39 (active).
As to MANEA (UniProt Q5SRI9), the log2 fold change was -0.627 (active).
Same read-out and setting: the value for MRPL30 isoform 2 (UniProt Q8TCC3) was 0.563 (active); that for LTN1 isoform 3 (UniProt O94822) was 0.035; that for MAPK8 isoform 3 (UniProt P45983) was 0.013.
Turning to MED10 (UniProt Q9BTT4), the log2 fold change is 0.107.
Still for that read-out and setting: the value for MAP3K4 (UniProt Q9Y6R4) was 0.047.

Compound in a further experiment: CN1CCC(CNc2ccc3ncc(-c4cccc(OC(F)(F)F)c4)n3n2)CC1
The description is as above. The method in brief:
as §1
In the case of MAP4K5 (UniProt Q9Y4K4), the log2 fold change was -0.007.
Same read-out and setting: next, MACO1 (UniProt Q8N5G2): -0.037.
Same read-out and setting: the value for LEPROT (UniProt O15243) was -0.02; that for LSS (UniProt P48449) was 0.123; that for KIF4B (UniProt Q2VIQ3) was -0.073.
Same read-out and setting: the value for MRPL27 (UniProt Q9P0M9) was -0.218; that for MED25 isoform 3 (UniProt Q71SY5) was -0.056.
With MAP7D3 (UniProt Q8IWC1), the log2 fold change was -0.006.
For MITD1 (UniProt Q8WV92), the log2 fold change was -0.163.
As for MED14 (UniProt O60244), the log2 fold change is 0.009.
In the case of LIMK2 isoform 3 (UniProt P53671), the log2 fold change was 0.023.
In the case of LAMP1 (UniProt P11279), the log2 fold change is 0.24.
Still for that read-out and setting: next, MAPK3 (UniProt P27361): 0.026.
With MRPL35 (UniProt Q9NZE8), the log2 fold change was -0.011.
The same measure, in the same setting: next, MAN2B2 (UniProt Q9Y2E5): -0.649 (active).
On the same count and under the same terms, the value for MAST2 (UniProt Q6P0Q8) was 0.06; that for MGST3 (UniProt O14880) was -0.082.
Turning to MAPK14 (UniProt Q16539), the log2 fold change was 0.093.
The same measure, in the same setting: next, LRRC7 (UniProt Q96NW7): -0.043.
On the same count and under the same terms, next, MIF4GD isoform 3 (UniProt A9UHW6): 0.015.
Still for that read-out and setting: the value for MME (UniProt P08473) was 0.009; that for MAP4K2 (UniProt Q12851) was 0.105; that for LIMK1 (UniProt P53667) was -0.028.
For the target MCUB (UniProt Q9NWR8), the log2 fold change was -0.054.
For the target METTL21A (UniProt Q8WXB1), the log2 fold change was 0.049.
On to MAPKAPK3 (UniProt Q16644), for which the log2 fold change was -0.067.
As for LPCAT1 (UniProt Q8NF37), the log2 fold change was 0.099.
Take MANEA (UniProt Q5SRI9): the log2 fold change was 0.254.
MRPL30 isoform 2 (UniProt Q8TCC3): the log2 fold change is -0.434 (active).
For the target LTN1 isoform 3 (UniProt O94822), the log2 fold change was -0.106.
For the target MAPK8 isoform 3 (UniProt P45983), the log2 fold change is 0.055.
In the case of MED10 (UniProt Q9BTT4), the log2 fold change is -0.059.
Same read-out and setting: next, MAP3K4 (UniProt Q9Y6R4): 0.015.
